We go through 37 compounds from PubChem BioAssay (EPA / NIEHS).

Molecules are shown by their SMILES. Several values for one entry are separate records, joined by “and”; a condition that tells them apart may be missing. Identical values can stand only once. The source holds several records for some structures; these can differ, active in one and inactive in another. Activity calls are given as the source filed them. Rule for the calls: active = hit-call score of the fitted dose curve at least 0.9, where 1 is the maximum; inactive = score below 0.9.

A short description of this assay: ATG_NRF2_ARE_CIS: Attagene CIS-FACTORIAL HepG2 Assay for human Nuclear Factor Erythroid 2 Related Factor 2 (NFR2) response to Antioxidant Response Elements (ARE) (AID 2282992). The following applies: HepG2 Attagene ARE/NRF2 reporter, transcription factor activity; actives raise or lower the signal. Here is the method:
ATG_CIS is a cell-based, multiplexed-readout assay that uses HepG2, a human liver cell line, with measurements taken at 24 hours after chemical dosing in a 24-well plate.ATG_NRF2_ARE_CIS is one of 52 assay component(s) measured or calculated from the ATG_CIS assay. It is designed to make measurements of mRNA induction, a form of inducible reporter, as detected with fluorescence intensity signals by Reverse transcription polymerase chain reaction (RT-PCR) and Capillary electrophoresis technology.Data from the assay component ATG_NRF2_ARE_CIS was analyzed into 1 assay endpoint. This assay endpoint, ATG_NRF2_ARE_CIS, was analyzed with bidirectional fitting relative to DMSO as the negative control and baseline of activity. Using a type of inducible reporter, measures of mRNA for gain or loss-of-signal activity can be used to understand the reporter gene at the transcription factor-level as they relate to the gene NFE2L2. Furthermore, this assay endpoint can be referred to as a primary readout, because this assay has produced multiple assay endpoints where this one serves a reporter gene function. To generalize the intended target to other relatable targets, this assay endpoint is annotated to the dna binding intended target family, where the subfamily is basic leucine zipper.
Human liver HepG2 cells are transiently transfected with multiple reporter transcription units (MRTUs) in 6-well plates using FuGene 6 reagent (Roche; 3 ml FuGene/1 mg DNA). The MRTU constructs are regulated by a cis-regulating element (promoter). […] A major difference between the CIS and TRANS system is that in CIS activities of endogenous TFs are measured, whereas the TRANS assay evaluates changes in activities of exogenous, chimeric NR-Gal4 proteins. […] At the end of 24 hour incubation, total RNA was isolated using TriZol reagent (Invitrogen). The isolated RNA is then reverse-transcribed using oligo(dT) primer and Mo-MLV reverse transcriptase (Invitrogen) with DNAse I (Ambion) treatment for 30 min. The one-tenth of the produced cDNA was amplified by PCR using Taq DNA polymerase (Invitrogen) and two reporter sequence-specific primers. The PCR products were fluorescently labeled by primer extension with 6-arboxyfluorescein (6-FAM) 5'-labeled reporter sequence-specific primer (2 min at 95 C, 20 s at 68 C and 10 min at 72 C) and these products were digested with 5U of HpaI (New England Biolabs) for 2h at 37 C. The fragments were purified using Qiaquick PCR columns (Qiagen), analyzed on an ABI 3130xL genetic analyzer (Applied Biosystems) with peak positions identified by using a set of X-rhodamine (ROX)-labeled MapMarker1000 molecular weight standards (BioVentures). The raw capillary electrophoresis data was processed using Attagraph software (Attagene).
With `COCC1CCC(CO)CC1` (stereo not given), the result was inactive.

As to `O=C(CC(=O)C(F)(F)C(F)(F)C(F)(F)F)c1cccs1`, the AC50 (commonly the midpoint of the concentration-response curve, whichever way the signal moves) was 12.9 µM (active) and 20.2 µM (active).

Regarding `NC(C(F)(F)F)C(F)(F)F`, the compound was classed as inactive.

In the case of `O=C1NS(=O)(=O)c2ccccc21`, the compound was classed as inactive.

Turning to `CCC(C)c1nccnc1OC` (stereo not given), the compound was classed as inactive.

As to `CCC(=O)C=Cc1ccc(OC)cc1`, the AC50 was 27.1 µM (active).

With `C=C(c1ccc(C(=O)O)cc1)c1cc2c(cc1C)C(C)(C)CCC2(C)C`, the outcome was inactive.

Take `CCCCN(C)C`: the compound was called inactive.

Turning to `Cc1ccccc1OCC(=O)O`, the result was inactive.

Turning to `NNc1nc(-c2ccc([N+](=O)[O-])cc2)cs1`, the AC50 is 1.95 µM (active).

As to `C[N+](C)(CCCNS(=O)(=O)CCC(F)(F)C(F)(F)C(F)(F)C(F)(F)C(F)(F)C(F)(F)F)CC(=O)[O-]`, the AC50 was 0.00659 µM (active).

For `Clc1ccc2c(Cl)ccnc2c1`, the AC50 was 3.21 µM (active).

For the compound `CN(C)c1ccc(C(=C2C=CC(=[N+](C)C)C=C2)c2ccccc2)cc1`, the AC50 was 474 nM (active) and 475 nM (active).

Take `FC(F)(F)N1C(F)(F)C(F)(F)OC(F)(F)C1(F)F`: the compound was called inactive.

Regarding `Cc1ccc(C)c(S(=O)(=O)O)c1`, the call was inactive.

Take `Cc1ccccc1C(OCCN(C)C)c1ccccc1` (stereo not given): the compound was called inactive and the AC50 is 71.4 µM (active).

For the compound `CC1COCc2cc3c(cc21)C(C)(C)C(C)C3(C)C` (stereo not given), the AC50 is 41.2 µM (active).

As for `c1cc[nH]c1`, the call was inactive.

With `CCCCCCCCCCCC(=O)O`, the result was inactive and the AC50 is 100 µM (active).

As to `Cc1[nH]nc2c1N=C(c1ccccc1Cl)c1cc([N+](=O)[O-])ccc1N2`, the AC50 was 19.8 µM (active).

Turning to `O=CC(F)(F)C(F)(F)C(F)(F)F`, the outcome was inactive.

`CCCCC=O`: the outcome was inactive.

Regarding `COc1cc([N+](=O)[O-])ccc1N`, the outcome was inactive.

In the case of `Oc1c(Cl)ccc(Cl)c1Cl`, the compound was called inactive.

Turning to `CCCCCc1ccc(O)cc1`, the AC50 was 17.6 µM (active).

For `OCC(F)(F)C(F)(F)C(F)(F)C(F)(F)C(F)(F)C(F)(F)C(F)(F)C(F)(F)C(F)(F)C(F)(F)C(F)(F)F`, the AC50 was 55.4 µM (active).

Consider `CNNCc1ccc(C(=O)NC(C)C)cc1`, for which the outcome was inactive.

Take `O=C(O)c1cccc(C(=O)O)n1`: the call was inactive.

For `CC(O)COc1ccccc1` (stereo not given), the result was inactive.

Regarding `O=C1Cc2ccccc2N1c1c(Cl)cccc1Cl`, the AC50 is 23.2 µM (active).

As for `CN(Cc1cnc2nc(N)nc(N)c2n1)c1ccc(C(=O)N[C@@H](CCC(=O)O)C(=O)O)cc1`, the result was inactive.

In the case of `CCc1ccccc1O`, the AC50 was 37.1 µM (active).

On to `NC(=NCCCCCCN=C(N)/N=C(\N)Nc1ccc(Cl)cc1)/N=C(\N)Nc1ccc(Cl)cc1`, for which the outcome was inactive and the AC50 is 2.26 µM (active).

As for `O=C(O)C(=O)O`, the compound was classed as inactive.

Regarding `O=C(C=C(O)C(F)(F)F)C(F)(F)F`, the compound was classed as inactive.

For `O=C1c2ccccc2C(=O)c2c(O)c(O)cc(O)c21`, the AC50 is 5.36 µM (active).

For `Cc1cc(C(=C2C=CC(=Nc3ccc(S(=O)(=O)O)cc3)C=C2)c2ccc(Nc3ccc(S(=O)(=O)O)cc3)cc2)cc(S(=O)(=O)O)c1N`, the outcome was inactive.
